# PubChem BioAssay
# Activity calls are given as the source filed them. Unless noted, no stated cut-off is given here; in the data, active means inhibition above about 80%; inactive means the rest.
# Columns and labels:
# [1] = growth inhibition, single agent or in combination, cell-based, chromothripsis tumors, cisplatin or BGB combos (AID 1671449); details: LFS_MB_P medulloblastoma cells;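 further: cells exposed for 96 hours; 0% = vehicle DMSO and 100% = killing by high DMSO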
# [2] = growth inhibition, single agent and combos, cell-based, chromothripsis tumors, cisplatin or BGB combos (AID 1671450); details: HDN33 neuroblastoma cells, stronger effect = higher value;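 further: cells exposed to compound for four days; 0% = vehicle DMSO and 100% = cell killing by high DMSO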
# [3] = growth inhibition, single agents and combos, ICB984, cell-based, cisplatin or BGB combos, synergistic combos for chromothripsis tumors (AID 1671451; call rule not given here;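 further: cells exposed for 96 hours before readout; 0% = vehicle DMSO and 100% = killing by high DMSO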); details: ICB984 medulloblastoma cells, drug combinations, stronger effect = higher value
# [4] = growth inhibition, single agents and combos, LFS_MB_1R, cell-based, cisplatin or BGB combos, synergistic combos for chromothripsis tumors (AID 1671452); details: LFS_MB_1R medulloblastoma cells, stronger effect = higher value;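 further: cells exposed for 96 hours before readout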
# [5] = growth inhibition, single agents and combos, HTB85, cell-based, BGB or cisplatin IC20 combos, synergistic combos for chromothripsis tumors (AID 1671453); details: HTB85 osteosarcoma cells, drug combinations, stronger effect = higher value;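 further: cells exposed for 96 hours before readout; 0% = vehicle DMSO and 100% = high DMSO killing control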
# [6] = growth inhibition, single agents and combos, CRL2098, cell-based, BGB or cisplatin IC20 combos, synergistic combos for chromothripsis tumors (AID 1671454); details: CRL2098 osteosarcoma cells, drug combinations, stronger effect = higher value;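 further: cells exposed for 96 h before readout; 0% = vehicle DMSO and 100% = killing by high DMSO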
# [7] = growth inhibition, single agents and combos, HD-MB03, cell-based, BGB or cisplatin IC20 combos, synergistic combos for chromothripsis tumors (AID 1671455; in the data active means inhibition above about 83%;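 further: 0% = vehicle DMSO and 100% = high DMSO as cytotoxic control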); details: HD-MB03 medulloblastoma cells, stronger effect = higher value
# [8] = growth inhibition, single agents and combos, UWB1.289, cell-based, BGB or cisplatin combos, synergistic combos for chromothripsis tumors (AID 1671456); details: UWB1.289 ovarian carcinoma cells, stronger effect = higher value;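 further: cells exposed to compound for four days; 0% = vehicle DMSO and 100% = killing by high DMSO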
# [9] = growth inhibition, single agents and combos, LFS_MB_2R, cell-based, cisplatin combos, synergistic combos for chromothripsis tumors (AID 1671457); details: LFS_MB_2R medulloblastoma cells, stronger effect = higher value;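 further: cells exposed to compound for four days before readout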
# [10] = growth inhibition, MDA-MB-436, cell-based, BGB or cisplatin combos, synergistic combos for chromothripsis tumors (AID 1671458; call rule not given here;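 further: cells exposed for 96 hours; 0% = vehicle DMSO and 100% = killing by high DMSO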); details: MDA-MB-436 breast carcinoma growth inhibition, drug combinations, stronger effect = higher value
# [11] = UWB1.289_BRCA1 ovarian cancer growth, cell-based, BGB or cisplatin combinations (AID 1671459); details: UWB1.289 BRCA1 ovarian carcinoma, drug combinations, stronger effect = higher value
# [12] = drug combination toxicity in non-malignant astrocytes – cell-based, BGB or cisplatin IC20 combos, cytotoxicity control for chromothriptic childhood tumor combination screen (AID 1671460); details: Human astrocytes, viability inhibition, drug combinations, at 0.5 µM, stronger effect = higher value;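 further: cells exposed to compounds for 96 hours before viability readout; 0% = vehicle and 100% = killing control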
# [13] = BT084 cell growth, single and combined drugs, ICGC_MB145, cisplatin and BGB IC40 combos (AID 1671461); details: BT084 medulloblastoma cells, drug combinations, stronger effect = higher value;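 further: cells exposed to drugs for 96 hours; 0% = vehicle DMSO and 100% = high DMSO full killing control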
# [14] = RCMB18 cell growth, single agent and combined, cisplatin and BGB IC40 combos (AID 1671462); details: RCMB18 medulloblastoma cells, stronger effect = higher value;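 further: cells exposed to compound for four days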
# [15] = CRL1545 cell growth, single agent and combined, cisplatin and BGB IC20 combos (AID 1671464); details: CRL1545 osteosarcoma cells, stronger effect = higher value;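 further: cells exposed to compound for 96 hours before readout; 0% = vehicle DMSO and 100% = high DMSO killing control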
# [16] = measured here: combination with BGB IC40, at 0.05 µM
# [17] = measured here: with BGB IC20 combination, at 0.5 µM
# [18] = measured here: with cisplatin IC20 combination, at 0.5 µM
# [19] = measured here: combination with cisplatin, at 0.5 µM
# [20] = measured here: combination with cisplatin, at 5 µM
smiles,measurement,setting,value
Cn1cc(-c2cnn3c(N)c(Br)c([C@H]4CCCNC4)nc23)cn1,inhibition,"[1]; at 0.5 µM, stronger effect = higher value",20.2% (inactive)
same,inhibition,"[1]; measured here: combination with BGB IC20, at 0.005 µM",-7.68%
same,inhibition,"[1]; measured here: combination with BGB IC40, at 0.005 µM",93.8%
same,inhibition,[1]; [16],11.8%
same,inhibition,"[1]; measured here: combination with cisplatin, at 0.5 µM, stronger effect = higher value",10.2%
same,inhibition,"[1]; measured here: combination with cisplatin, at 5 µM, stronger effect = higher value",-24.2%
same,inhibition,"[2]; BGB combo, at 5 µM",73.2%
same,inhibition,[2]; at 0.5 µM,22.3% (inactive)
same,inhibition,"[2]; cisplatin combo, at 5 µM",83.7%
same,inhibition,[2]; [17],9.52%
same,inhibition,[2]; [18],28.6%
same,inhibition,"[2]; single agent, at 5 µM",88.5%
same,inhibition,"[3]; BGB IC20 combo, at 0.005 µM",-13.9%
same,inhibition,"[3]; BGB IC40 combo, at 0.005 µM",-26.3%
same,inhibition,"[3]; BGB IC40 combo, at 0.05 µM",-14.6%
same,inhibition,[3]; at 0.5 µM,-16.3% (inactive)
same,inhibition,"[3]; cisplatin combo, at 0.05 µM",-20.5%
same,inhibition,"[3]; cisplatin combo, at 0.5 µM",-27.1%
same,inhibition,"[3]; cisplatin combo, at 5 µM",-5.82%
same,inhibition,"[3]; measured here: 5 uM single agent, at 5 µM",-16.1%
same,inhibition,[4]; at 0.5 µM,2.92% (inactive)
same,inhibition,[4]; [16],-16.9%
same,inhibition,[4]; [19],5.45%
same,inhibition,[4]; [20],-19.5%
same,inhibition,[5]; at 0.5 µM,-14.3% (inactive)
same,inhibition,"[5]; measured here: with BGB IC20, at 0.5 µM",4.42%
same,inhibition,"[5]; measured here: with BGB IC20, at 5 µM",66.4%
same,inhibition,"[5]; measured here: with cisplatin IC20, at 0.5 µM",-18.4%
same,inhibition,"[5]; measured here: with cisplatin IC20, at 5 µM",80.6%
same,inhibition,"[5]; single agent, at 5 µM",52.9%
same,inhibition,[6]; at 0.5 µM,-2.8% (inactive)
same,inhibition,"[6]; measured here: combination with BGB at IC20, at 0.5 µM",-24%
same,inhibition,"[6]; measured here: combination with cisplatin at IC20, at 0.5 µM",-3.06%
same,inhibition,[7]; at 0.5 µM,6.2% (inactive)
same,inhibition,"[7]; measured here: combo with BGB at IC20, at 0.5 µM",2.25%
same,inhibition,"[7]; measured here: combo with cisplatin at IC20, at 0.5 µM",17.7%
same,inhibition,[8]; at 0.5 µM,28.5% (inactive)
same,inhibition,"[8]; measured here: inhibition with BGB combination, at 0.05 µM",-6.38%
same,inhibition,"[8]; measured here: inhibition with cisplatin combination, at 0.05 µM",-4.25%
same,inhibition,[9]; at 0.5 µM,-5.31% (inactive)
same,inhibition,[9]; [19],-14.4%
same,inhibition,[9]; [20],-6.17%
same,inhibition,[10]; at 0.5 µM,29.3% (inactive)
same,inhibition,"[10]; measured here: BGB combination, at 0.5 µM",21.8%
same,inhibition,"[10]; measured here: BGB combination, at 5 µM",53.4%
same,inhibition,"[10]; measured here: cisplatin combination, at 0.5 µM",36.8%
same,inhibition,"[10]; measured here: cisplatin combination, at 5 µM",73.3%
same,inhibition,"[11]; BGB combination, concentration series, at 5 µM",103%
same,inhibition,[11]; at 0.5 µM,7.13% (inactive)
same,inhibition,"[11]; cisplatin combination, concentration series, at 5 µM",119%
same,inhibition,[12],-19% (inactive)
same,inhibition,[12]; measured here: combo with BGB IC20,-17.5%
same,inhibition,[12]; measured here: combo with cisplatin IC20,-30.9%
same,inhibition,[13]; at 0.5 µM,11% (inactive)
same,inhibition,"[13]; cisplatin combination, at 0.5 µM",16.1%
same,inhibition,"[13]; cisplatin combination, at 5 µM",-105%
same,inhibition,"[13]; measured here: BGB IC40 combination 0.05 uM, at 0.05 µM",5.34%
same,inhibition,"[13]; single agent, at 5 µM",34.7%
same,inhibition,[14]; at 0.5 µM,4.28% (inactive)
same,inhibition,"[14]; cisplatin combo, at 5 µM",22.7%
same,inhibition,"[14]; measured here: BGB IC40 combination, at 0.05 µM",-33.2%
same,inhibition,[14]; [19],-3.81%
same,inhibition,"[14]; single agent, at 5 µM",47.3%
same,inhibition,[15]; at 0.5 µM,79.7% (inactive)
same,inhibition,[15]; [17],73.9%
same,inhibition,[15]; [18],82.3%
same,inhibition,"[15]; single agent, at 0.05 µM",19%
same,inhibition,"[15]; single agent, at 5 µM",92.3%
